# Laboratory results reported in PubChem BioAssay (NCATS).
# Several values for one entry are separate records, joined by “and”; a condition that tells them apart may be missing. Equal entries are not always repeated. Results filed as inconclusive are left out. Entries that show only a call come without a potency. A number with no mark means an inactive call. Activity calls are given as the source filed them. Unless noted, calls follow the shape of the dose curve; as a rule, active = well fitted curve in the direction sought with a large enough effect; inconclusive = small, poorly fitted or top-dose-only effect, or another doubt; inactive = no such curve, though single readings can be large; an effect the other way counts as inactive or inconclusive. Positions of bridges follow the written chain, without caps; N, C: chain ends. Non-standard residues stand in square brackets, D forms with d. Residues, ends and D or L forms follow the SMILES beside them. *: point of attachment. X1 = CCC(C)C(N)C1=NC(C(=O)*)CS1; dOrn = NCCC[C@@H](N)C(=O)O
# Key:
# [1] = biological target: Cellular tumor antigen p53 (Homo sapiens) (UniProt P04637); experiment: Primary qHTS for small molecule compounds that upregulate eGFP-tagged delta133p53alpha (in N-terminal) cells. (AID 2060322); settings: NCI-H358 eGFP-delta133p53alpha fluorescence, 24 h; activation: active compounds read high; also: nearly all actives have a fitted effect of over 75% in size; also: potency is read from the fitted curve at half-maximal effect; as to activation: series mostly up to about 56 µM
# Chain of Cellular tumor antigen p53 (Homo sapiens) (P04637 whole entry, looked up): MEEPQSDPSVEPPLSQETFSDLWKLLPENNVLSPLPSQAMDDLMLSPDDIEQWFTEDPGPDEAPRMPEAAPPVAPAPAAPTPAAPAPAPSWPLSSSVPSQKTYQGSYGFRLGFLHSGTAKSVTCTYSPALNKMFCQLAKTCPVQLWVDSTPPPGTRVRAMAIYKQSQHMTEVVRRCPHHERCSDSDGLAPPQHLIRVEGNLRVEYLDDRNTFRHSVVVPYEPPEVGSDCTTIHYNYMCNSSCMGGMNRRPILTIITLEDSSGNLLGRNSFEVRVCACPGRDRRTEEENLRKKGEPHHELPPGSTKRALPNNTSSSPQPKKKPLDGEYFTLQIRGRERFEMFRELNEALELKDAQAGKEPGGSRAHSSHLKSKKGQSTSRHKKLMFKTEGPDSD
# Method in brief: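 NCI-H358 cells pre-induced 24 h with 10 ng/ml doxycycline to express N-terminal eGFP-delta133p53alpha, then dosed 24 h at 37C without doxycycline; fixed, Hoechst-stained, GFP intensity by laser scanning cytometry, normalized to DMSO (0%) and 57.5 uM 5-azacytidine (100%).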
# [2] = biological target: Aldehyde dehydrogenase, mitochondrial (Homo sapiens) (UniProt P05091); experiment: qHTS for Inhibitors of the Aldehyde Dehydrogenase Family (ALDH2) Confirmatory screens (AID 2061303; active = well fitted inhibition curve with a large enough effect; title and protocol of this record describe different tests; also: nearly all actives have a fitted effect of over 45% in size; also: potency is read from the fitted curve at half-maximal effect)
# [3] = biological target: Aldehyde dehydrogenase, mitochondrial (Homo sapiens) (UniProt P05091); experiment: qHTS for Inhibitors of the Aldehyde Dehydrogenase Family (ALDH2) Primary screen (AID 2061308); also: nearly all actives have a fitted effect of over 55% in size
# [4] = biological target: Retinaldehyde dehydrogenase 3 (Homo sapiens) (UniProt P47895); experiment: qHTS for Inhibitors of the Aldehyde Dehydrogenase Family (ALDH1A3) Confirmatory screens (AID 2061311); also: nearly all actives have a fitted effect of over 60% in size; also: potency is read from the fitted curve at half-maximal effect
# [5] = biological target: Retinaldehyde dehydrogenase 3 (Homo sapiens) (UniProt P47895); experiment: qHTS for Inhibitors of the Aldehyde Dehydrogenase Family (ALDH1A3) Validation screen (AID 2061312); also: nearly all actives have a fitted effect of over 45% in size; also: potency is read from the fitted curve at half-maximal effect
# [6] = biological target: Retinal dehydrogenase 2 (Homo sapiens) (UniProt O94788); experiment: qHTS for Inhibitors of the Aldehyde Dehydrogenase Family (ALDH1A2) Confirmation screens (AID 2061314); also: nearly all actives have a fitted effect of over 65% in size; also: potency is read from the fitted curve at half-maximal effect
# [7] = biological target: Retinaldehyde dehydrogenase 3 (Homo sapiens) (UniProt P47895); experiment: qHTS for Inhibitors of the Aldehyde Dehydrogenase Family (ALDH1A3) Primary screen (AID 2061315)
# [8] = biological target: Aldehyde dehydrogenase 1A1 (Homo sapiens) (UniProt P00352); experiment: qHTS for Inhibitors of the Aldehyde Dehydrogenase Family (ALDH1A1) Confirmatory screens (AID 2061316); also: nearly all actives have a fitted effect of over 65% in size; also: potency is read from the fitted curve at half-maximal effect
# [9] = BET inhibitor-based combinations targeting novel dependencies in MECOM-rearranged (r) AML: SET-2 cell line (AID 2202231); settings: SET-2 AML cells viability, CellTiter-Glo luminescence, 48 h; viability: active compounds read low, concentration not given here; also: nearly all actives have a fitted effect of over 35% in size; also: potency is read from the fitted curve at half-maximal effect
# Method in brief: (§1)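 500 cells/well; 11-pt dose curve; 48 h, standard incubator; CellTiter-Glo luminescence after 15 min RT; DMSO/empty-well normalization; AUC plus Z-AUC (mean-centered within each line).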
# [10] = BET inhibitor-based combinations targeting novel dependencies in MECOM-rearranged (r) AML: OCI-AML3 cell line (AID 2202232); settings: Potency: OCI-AML3 viability; also: nearly all actives have a fitted effect of over 35% in size; also: potency is read from the fitted curve at half-maximal effect
# Method in brief: as §1
# [11] = BET inhibitor-based combinations targeting novel dependencies in MECOM-rearranged (r) AML: MV-4-11 cell line (AID 2202233); also: nearly all actives have a fitted effect of over 45% in size; also: potency is read from the fitted curve at half-maximal effect
# Method in brief: (§2)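 Cells were plated at 500 per well and exposed to each drug across an 11-point dose range for 48 hr at standard incubator conditions. Viability was read by CellTiter-Glo luminescence, and activity was expressed as AUC and per-cell-line Z-transformed AUC.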
# [12] = BET inhibitor-based combinations targeting novel dependencies in MECOM-rearranged (r) AML: HNT-34 cell line (AID 2202234); also: nearly all actives have a fitted effect of over 35% in size; also: potency is read from the fitted curve at half-maximal effect
# Method in brief: as §2
# [13] = BET inhibitor-based combinations targeting novel dependencies in MECOM-rearranged (r) AML: UCSD-AML1 cell line (AID 2202235); also: nearly all actives have a fitted effect of over 40% in size; also: potency is read from the fitted curve at half-maximal effect
# Method in brief: as §2
# [14] = BET inhibitor-based combinations targeting novel dependencies in MECOM-rearranged (r) AML: AML-191 cell line (AID 2202236; also: potency is read from the fitted curve at half-maximal effect; nearly all actives have a fitted effect of over 35% in size)
# Method in brief: as §1
# [15] = BET inhibitor-based combinations targeting novel dependencies in MECOM-rearranged (r) AML: AML-194 cell line (AID 2202237; also: nearly all actives have a fitted effect of over 40% in size; also: potency is read from the fitted curve at half-maximal effect)
# Method in brief: as §1
# [16] = qHTS for Inhibitors of the Aldehyde Dehydrogenase Family (ALDH1A2, ALDH1A3, ALDH2, ALDH3A1) (AID 2061307); also: nearly all actives have a fitted effect of over 50% in size
compound,measurement,setting,value
Nc1ccccc1NC(=O)c1ccc(CNC(=O)OCc2cccnc2)cc1,activation,[1],3.28%
same,Potency,[2],inactive
same,Potency,[3],inactive
same,Potency,[4],inactive
same,Potency,[5],inactive
same,Potency,[6],inactive
same,Potency,[7],inactive
same,Potency,[8],inactive
same,Potency,[9],2.09 µM (active)
same,Potency,[10],2.35 µM (active)
same,Potency,[11],1.48 µM (active)
same,Potency,[12],2.35 µM (active)
same,Potency,[13],1.66 µM (active)
same,Potency,[14],2.63 µM (active)
same,Potency,[15],4.68 µM (active)
CN(C)C(=O)Nc1cccc(-c2ccc(N(C)C)cc2)c1,activation,[1],-14.8%
same,Potency,[2],inactive
same,Potency,[16],inactive
same,Potency,[3],inactive
same,Potency,[8],inactive
CCC(C)C(N)C1=NC(C(=O)N[C@@H](CC(C)C)C(=O)N[C@H](CCC(=O)O)C(=O)N[C@H](C(=O)N[C@H]2CCCCNC(=O)[C@H](CC(N)=O)NC(=O)[C@@H](CC(=O)O)NC(=O)[C@H](Cc3cnc[nH]3)NC(=O)[C@@H](Cc3ccccc3)NC(=O)[C@H]([C@@H](C)CC)NC(=O)[C@@H](CCCN)NC2=O)[C@@H](C)CC)CS1 (some centres not stated) (X1-L[dE]IK[dOrn]I[dF]H[dD]N; lactam 4-C),activation,[1],-3.34% and -0.955%
same,Potency,[2],12.7 µM (active)
same,Potency,[3],inactive
same,Potency,[4],inactive
same,Potency,[5],inactive
same,Potency,[6],11.3 µM (active)
same,Potency,[7],inactive
same,Potency,[8],4 µM (active)
same,viability,[9],117%
same,Potency,[10],inactive
same,Potency,[11],inactive
same,Potency,[12],inactive
same,Potency,[13],inactive
same,Potency,[15],inactive
O=C(Nc1ccccc1)N1CCN(Cc2ccc3ccccc3n2)CC1,activation,[1],8.59%
same,Potency,[2],inactive
same,Potency,[3],inactive
same,Potency,[4],inactive
same,Potency,[5],inactive
same,Potency,[6],inactive
same,Potency,[7],inactive
same,Potency,[8],inactive
CN(C)c1ccc(C2O[C@@H](c3ccccc3)C[C@H](c3ccccc3)O2)cc1 (some centres not stated),activation,[1],-3.34%
same,Potency,[2],3.55 µM (active)
same,Potency,[16],3.57 µM (active)
same,Potency,[4],3.55 µM (active)
same,Potency,[5],44.7 µM (active)
same,Potency,[6],10 µM (active)
same,Potency,[8],10 µM (active)
CO/N=C(/C(=O)N[C@@H]1C(=O)N2C(C(=O)O)=C(Cn3ccc(=N)n3CCO)CS[C@H]12)c1csc(N)n1,activation,[1],2.39%
same,Potency,[2],inactive
same,Potency,[16],inactive
same,Potency,[5],inactive
same,Potency,[6],inactive
same,Potency,[7],inactive
COC(=O)c1ccc(O[C@@H]2O[C@H](CO)[C@@H](O)[C@H](O)[C@H]2O)c(OC)c1,activation,[1],-13.4%
same,Potency,[2],inactive
same,Potency,[3],inactive
same,Potency,[4],17.5 µM (active)
CC(C)C[C@H](NC(=O)[C@@H](NC(=O)c1cccc(-c2ccccc2)n1)[C@@H](C)O)B(O)O,Potency,[1],385 nM (active) and 16.9 µM (active)
same,Potency,[2],inactive
same,Potency,[16],inactive
same,Potency,[4],inactive
same,Potency,[5],10 µM (active)
same,Potency,[6],inactive
same,Potency,[7],inactive
same,Potency,[8],inactive
same,Potency,[9],0.0723 µM (active)
same,Potency,[10],0.0407 µM (active)
same,Potency,[12],0.0645 µM (active)
same,Potency,[13],0.0723 µM (active)
same,Potency,[14],0.0811 µM (active)
same,Potency,[15],0.091 µM (active)
CN(C)c1ccc2c(c1)OC(N)=C(C#N)C2c1cccc(C(F)(F)F)c1 (configuration not stated),Potency,[1],953 nM (active)
same,Potency,[2],inactive
same,Potency,[16],inactive
same,Potency,[8],inactive
COCCN(C(=O)c1cc(OC)c(OC)c(OC)c1)c1nc(-c2ccccc2)cs1,activation,[1],19.1%
same,Potency,[2],inactive
same,Potency,[16],inactive
same,Potency,[4],inactive
same,Potency,[6],inactive
same,Potency,[8],inactive
CCOC(=O)c1cccc(CNc2ccc(N(C)C(=O)Nc3ccccc3)cc2)c1,activation,[1],-12.9%
same,Potency,[2],inactive
same,Potency,[16],inactive
same,Potency,[4],inactive
same,Potency,[6],inactive
same,Potency,[8],inactive
Cc1nnc(-c2sc(NC(=O)[C@H](C(C)C)n3c(=O)[nH]c4ccccc4c3=O)nc2C)o1,activation,[1],-7.64%
same,Potency,[2],inactive
same,Potency,[16],inactive
same,Potency,[4],inactive
same,Potency,[6],inactive
same,Potency,[7],inactive
same,Potency,[8],inactive
O=C1CC(c2ccc([N+](=O)[O-])cc2)=NN1c1ccccc1,activation,[1],-8.93%
same,Potency,[2],inactive
same,Potency,[16],inactive
same,Potency,[4],11.3 µM (active)
same,Potency,[8],inactive
CCCN(CCN1CCN(c2ccccc2OC)CC1)C1CCc2ncsc2C1 (configuration not stated),activation,[1],-3.57%
same,Potency,[2],inactive
same,Potency,[16],inactive
same,Potency,[4],inactive
same,Potency,[6],inactive
same,Potency,[8],inactive
Cn1cnc(-c2nccc3c(=O)[nH]c(OCCCC(F)(F)F)nc23)c1,activation,[1],-13.4%
same,Potency,[2],inactive
same,Potency,[16],inactive
same,Potency,[6],inactive
same,Potency,[7],inactive
same,Potency,[8],inactive
O=C(C1CCCCC1)N(CCN1CCN(c2ccccc2O)CC1)c1ccccn1,activation,[1],-3.34%
same,Potency,[2],inactive
same,Potency,[16],inactive
same,Potency,[6],inactive
same,Potency,[8],11.3 µM (active)
COC(=O)c1c(C)cc(OC(=O)c2c(C)cc(OC)cc2OC)cc1O[C@@H]1O[C@H](CO)[C@@H](O)[C@H](O)[C@H]1O,activation,[1],-15.3%
same,Potency,[2],inactive
same,Potency,[3],inactive
same,Potency,[7],inactive
CC1=C2CC3C(CCC3(C)O)C(C)(O)CC2OC1=O (configuration not stated),activation,[1],-2.68%
same,Potency,[2],inactive
same,Potency,[3],inactive
same,Potency,[6],inactive
same,Potency,[7],inactive
same,Potency,[8],inactive
COc1ccc(-c2ccn(CC[C@](C)(C(=O)NO)S(C)(=O)=O)c(=O)c2)c(F)c1,activation,[1],-16.3%
same,Potency,[2],7.94 µM (active)
same,Potency,[3],inactive
same,Potency,[4],7.98 µM (active)
same,Potency,[6],5.65 µM (active)
same,Potency,[8],2.52 µM (active)
O=C(OC1C=C(CO)C2C(OC3OC(CO)C(O)C(O)C3O)OC=CC12O)c1ccc(O)cc1 (configuration not stated),activation,[1],12.2%
same,Potency,[2],inactive
same,Potency,[3],inactive
same,Potency,[6],inactive
O=C(CCCCCCC(=O)Nc1ccccc1)NO,activation,[1],17.7% and 26.7%
same,Potency,[2],inactive
same,Potency,[3],inactive
same,Potency,[4],inactive
same,Potency,[5],22.4 µM (active)
same,Potency,[6],inactive
same,Potency,[8],inactive
same,Potency,[10],1.86 µM (active)
same,Potency,[11],0.742 µM (active)
